{"source": "PubChem BioAssay AID1851", "about": "(National Center for Advancing Translational Sciences (NCATS), 2009)", "note": "Several values for one entry are separate records, joined by “and”; a condition that tells them apart may be missing. Equal entries are not always repeated. About 5,800 (36%) of roughly 16,000 compounds were called active. Roughly 23% stayed inconclusive and do not appear here. The call rests on the fitted dose curve; in most records, active means well fitted curve in the direction sought with a large enough effect; inconclusive means small, poorly fitted or top-dose-only effect, or effect the other way; inactive means no such curve, though single readings can be large or run the other way. Some of the results follow. The source holds several records for some structures; these can differ, active in one and inactive in another. On the % scale 0 is the no-effect control and ±100 the full control effect."}
{"target": "Cytochrome P450 2C19 (Homo sapiens) (UniProt P33261)", "sequence (P33261 whole entry, looked up)": "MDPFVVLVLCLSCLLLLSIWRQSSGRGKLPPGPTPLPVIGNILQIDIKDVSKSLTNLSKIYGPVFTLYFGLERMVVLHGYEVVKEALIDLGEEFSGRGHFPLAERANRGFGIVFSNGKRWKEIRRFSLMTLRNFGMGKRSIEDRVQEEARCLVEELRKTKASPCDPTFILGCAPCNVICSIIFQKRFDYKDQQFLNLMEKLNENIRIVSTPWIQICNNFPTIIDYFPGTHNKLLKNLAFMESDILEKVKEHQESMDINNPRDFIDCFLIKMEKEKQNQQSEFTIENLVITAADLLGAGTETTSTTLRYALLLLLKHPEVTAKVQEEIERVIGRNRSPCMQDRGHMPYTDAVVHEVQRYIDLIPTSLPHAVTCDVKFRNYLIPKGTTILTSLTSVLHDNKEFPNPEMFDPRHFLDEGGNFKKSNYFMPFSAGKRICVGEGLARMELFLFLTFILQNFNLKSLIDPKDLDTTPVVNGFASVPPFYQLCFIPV", "test": "Cytochrome panel assay with activity outcomes", "settings": "recombinant CYP, pro-luciferin dealkylation, luminescence, p450-cyp2c19; series mostly up to 57.1 µM"}
{"smiles": "COc1cccc(NC(=O)c2oc3ccccc3c2NC(=O)c2ccc3c(c2)OCO3)c1", "AC50": "3.55 µM (active)"}
{"smiles": "Cc1cccc(CNc2ncncc2-c2ccccc2Cl)c1", "AC50": "1 µM (active)"}
{"smiles": "O=C(c1n[nH]c(=O)c2ccccc12)N1CCN(C2c3ccccc3-c3ccccc32)CC1", "AC50": "3.16 µM (active)"}
{"smiles": "CNc1cnn(-c2ccccc2)c(=O)c1Cl", "AC50": "inactive"}
{"smiles": "FC(F)(F)c1ccccc1-c1nc(NCc2cccs2)c2ccccc2n1", "AC50": "7.94 µM (active)"}
{"smiles": "Cc1ccc(C)c(/C(=N\\N=C(N)N)C2CC2)c1", "activity, negative = inhibition": "-19.5% [at 11.4 µM] (inactive)"}
{"smiles": "CC(C)N1CCN(c2ccc(OC[C@@H]3CO[C@@](Cn4cncn4)(c4ccc(Cl)cc4Cl)O3)cc2)CC1", "activity, negative = inhibition": "7.39% [at 25.6 µM] (inactive)"}
{"smiles": "Cc1ccc(-c2csc(NC(=S)NC(=O)/C=C/c3ccco3)n2)cc1", "AC50": "inactive"}
{"smiles": "Cc1ccnc(NC(=O)c2cccc(NC(=O)COc3ccccc3)c2)c1", "AC50": "15.8 µM (active)"}
{"smiles": "O=C(CCl)Nc1ccc(Oc2cnc3ccccc3n2)cc1", "AC50": "5.01 µM (active)"}
{"smiles": "Cn1c(=O)n2n(c1=O)[C@H]1[C@H](O)[C@H]3O[C@@H]3/C(=N/OCc3ccccc3)[C@@H]1CC2", "activity, negative = inhibition": "50.3% [at 11.4 µM] (inactive)"}
{"smiles": "CCN1C(=O)[C@H]2[C@H]3[C@H](O)[C@H](O)C/C(=N/OC[C@@H](O)COCc4ccco4)[C@H]3CC[C@@H]2C1=O", "activity, negative = inhibition": "-33.5% [at 11.4 µM] (inactive)"}
{"smiles": "COc1cccc([C@@H]2Oc3ccc(OC)cc3/C(=N/OC[C@@H](C)[C@H](OCc3ccccc3)C(C)C)[C@@H]2O)c1", "AC50": "2 µM (active)"}
{"smiles": "COc1ccc(O[C@H]2C=C[C@@H](c3ccccc3)O[C@@H]2CO/N=C(\\C)CCN2CCCc3nc(C)c(C)cc32)cc1", "AC50": "0.398 µM (active)"}
{"smiles": "CCC(=O)Nc1cccc(NC(=O)CSc2nnnn2Cc2ccccc2)c1", "AC50": "10 µM (active)"}
{"smiles": "COc1cc(CC(=O)O)c(C(C)=O)cc1OC", "AC50": "inactive"}
{"smiles": "COCC(=O)N1CCC2(CC1)CCN(C(c1ccccc1)c1ccccc1)CC2", "AC50": "inactive"}
{"smiles": "O=C(NNC(=S)Nc1ccccc1)C1CC1", "AC50": "inactive"}
{"smiles": "NC(=O)c1nnn(Cc2cc(Cl)c(C(=O)c3ccc(Cl)cc3)c(Cl)c2)c1N", "activity, negative = inhibition": "-30.1% [at 11.4 µM] (inactive)"}
{"smiles": "O=C(O)c1[nH]c2c([N+](=O)[O-])cc([N+](=O)[O-])cc2c1C(=O)O", "activity, negative = inhibition": "39.2% [at 11.4 µM] (inactive)"}
{"smiles": "O=C(CSc1nc2ccccc2c(=O)n1Cc1ccccc1)NCc1ccco1", "AC50": "0.708 µM (active)"}
{"smiles": "CCCC[C@@H]1C[C@H]1C(NC(=O)c1cccs1)c1ccccc1C(F)(F)F", "note": "(stereo partly drawn)", "AC50": "0.631 µM (active)"}
{"smiles": "CSCCC(NC=C1C(=O)OC(C)(C)OC1=O)C(=O)O", "note": "(stereo not drawn)", "AC50": "inactive"}
{"smiles": "COc1cccc(NC(=O)C2c3cc(OC)c(OC)cc3C(=O)N(C)C2c2cccnc2)c1", "note": "(stereo not drawn)", "AC50": "inactive"}
{"smiles": "COc1ccc(CCNC(=O)CCCCCN2C(=O)c3ccccc3C2=O)cc1", "AC50": "2.51 µM (active)"}
{"smiles": "O=C(NCCc1ccc(Cl)cc1)c1ncn[nH]1", "AC50": "inactive"}
{"smiles": "C=C1c2cccc(O)c2C(O)=C2C(=O)[C@@]3(O)C(O)=C(C(N)=O)C(=O)[C@@H](N(C)C)[C@@H]3[C@@H](O)[C@H]12", "activity, negative = inhibition": "-9.19% [at 25.6 µM] (inactive)"}
{"smiles": "CCC(=O)O[C@@]1(C(=O)CCl)[C@@H](C)C[C@@H]2[C@H]3CCC4=CC(=O)C=C[C@@]4(C)[C@]3(F)[C@@H](O)C[C@@]21C", "activity, negative = inhibition": "-27.9% [at 25.6 µM] (inactive)"}
{"smiles": "CCOc1ccc(N(C(C)C(=O)N/N=C(\\C)c2cccc(NC(=O)c3ccccc3)c2)S(C)(=O)=O)cc1", "note": "(stereo not drawn)", "AC50": "3.98 µM (active)"}
{"smiles": "CN(C)C(=O)c1ccc(-c2ccc3ncnc(N(C)C)c3c2)cc1", "AC50": "inactive"}
{"smiles": "CCCCN1CCCC[C@H]1C(=O)Nc1c(C)cccc1C", "AC50": "inactive"}
{"smiles": "O=C(Nc1cccn(Cc2c(Cl)cccc2Cl)c1=O)c1ccc(Cl)cc1Cl", "AC50": "0.794 µM (active)"}
{"smiles": "Clc1ccc(/C=N/Nc2nnc(-c3ncc[nH]3)c3ccccc23)cc1", "AC50": "11.2 µM (active)"}
{"smiles": "COC(=O)[C@@]1(Cc2ccccc2)[C@H]2c3cc(C(=O)N4CCCC4)n(Cc4cc(F)cc5c4OCOC5)c3C[C@H]2CN1C(=O)c1ccccc1", "AC50": "0.251 µM (active)"}
{"smiles": "Cn1nc(C(F)(F)F)c(C(=O)Nc2ccc(F)cc2F)c1Sc1cccc(C(F)(F)F)c1", "AC50": "0.501 µM (active)"}
{"smiles": "Cc1nnc(NC(=O)c2oc3c(ccc4ccccc43)c2C)s1", "AC50": "10 µM (active)"}
{"smiles": "CCCN(C/C=C\\I)[C@@H]1CCc2cccc(O)c2C1", "AC50": "inactive"}
{"smiles": "N[C@@H](C(=O)O)c1ccc(C(=O)O)c(C(=O)O)c1", "AC50": "316 nM (active) and inactive and 3.16 µM (active)"}
{"smiles": "COC(=O)CSc1ncc(OC)c(OC)n1", "AC50": "inactive"}
{"smiles": "COC(=O)c1cc(C(=O)c2cccc(Cl)c2Cl)cn1C", "AC50": "1.26 µM (active)"}
{"smiles": "N/C(=N\\OC(=O)Cc1ccc(Cl)cc1)c1cccnc1", "AC50": "15.8 µM (active)"}
{"smiles": "CCOc1ccc(Cc2nccc3cc(OCC)c(OCC)cc23)cc1OCC", "activity, negative = inhibition": "8.39% [at 25.6 µM] (inactive)"}
{"smiles": "O=C(Nc1ccccc1)c1cc([N+](=O)[O-])ccc1Cl", "AC50": "0.794 µM (active)"}
{"smiles": "Cn1c(=O)cc(SCC(=O)NCCN2CCN(c3ccccc3F)CC2)c2cc(Cl)ccc21", "AC50": "11.2 µM (active)"}
{"smiles": "COC(=O)N1CCC2(CCCN(c3ccc(-c4ccccc4)cc3)C2)CC1", "AC50": "inactive"}
{"smiles": "COc1ccc(CNc2ncncc2-c2cccc(C#N)c2)c(OC)c1", "AC50": "5.01 µM (active)"}
{"smiles": "CCNc1ncc2nc(-c3cccc(C#N)c3)c(=O)n(CCC#N)c2n1", "AC50": "inactive"}
{"smiles": "CC(C)Cn1c(C(C)C)nc([N+](=O)[O-])c1S(=O)(=O)c1ccc(F)cc1", "AC50": "5.01 µM (active)"}
{"smiles": "COCc1cc(=O)[nH]c2cc(NC(=O)C(F)(F)F)c(C)cc12", "AC50": "inactive"}
{"smiles": "Cn1ncc([N+](=O)[O-])c1C(=O)N1CCOCC1", "AC50": "inactive"}
{"smiles": "O=C(NNS(=O)(=O)c1ccc(Cl)cc1)c1cnn(-c2ccccc2)c1-n1cccc1", "AC50": "1.12 µM (active)"}
{"smiles": "CC1CCN(CC[C@H]2CCCN2S(=O)(=O)c2cccc(O)c2)CC1", "AC50": "inactive"}
{"smiles": "Cc1nn(C)cc1CNC(=O)CCC(=O)O", "AC50": "inactive"}
{"smiles": "O=C(Oc1ccccc1)N1CCC2(CC1)CCN(c1cccc(-c3ccccc3)c1)CC2", "AC50": "inactive"}
{"smiles": "COc1cccc(-c2ccc3ncnc(NC4CCNCC4)c3c2)c1", "AC50": "6.31 µM (active)"}
{"smiles": "Cc1ccc(C)c(NC(=O)C2CC3c4ccccc4C2c2ccccc23)c1", "note": "(stereo not drawn)", "AC50": "20 µM (active)"}
{"smiles": "CS(=O)(=O)N1CCC2(CC1)CN(Cc1nccs1)C2", "AC50": "inactive"}
{"smiles": "Cc1cccc(N(CC(=O)NCCSCc2ccco2)S(=O)(=O)c2ccccc2)c1", "AC50": "2.51 µM (active)"}
{"smiles": "C1CCc2c(nc3nnnn3c2NC2CCCC2)C1", "AC50": "inactive"}
{"smiles": "O=C(NC1CCCCC1)c1sc(=S)n2c1[nH]c(=O)c1ccccc12", "AC50": "4.47 µM (active)"}
{"smiles": "CC1(C)CC(NCc2ccc3c(c2)OCO3)CCO1", "note": "(stereo not drawn)", "AC50": "11.2 µM (active)"}
{"smiles": "Cn1nccc1C(=O)Nc1ccc(Cl)cc1", "AC50": "31.6 µM (active)"}
{"smiles": "CCCCNN", "activity, negative = inhibition": "-44.3% [at 11.4 µM] (inactive)"}
{"smiles": "Cc1ccc(Sc2cc(Cl)nc(N)n2)cc1", "AC50": "inactive"}
{"smiles": "O=c1c(-c2cc(F)cc(F)c2)nc2cncnc2n1C1CC1", "AC50": "inactive"}
{"smiles": "CCCS(=O)(=O)N1CCCC(C(=O)NCCCOCC)C1", "note": "(stereo not drawn)", "AC50": "inactive"}
{"smiles": "COc1cccc(/C(O)=C2/C(=O)C(=O)N(c3cc(C)on3)C2c2cccs2)c1", "note": "(stereo not drawn)", "AC50": "inactive"}
{"smiles": "COc1cccc(-c2nccc(NCc3ccccc3)n2)c1", "AC50": "7.94 µM (active)"}
{"smiles": "Cc1ccc(S(=O)(=O)CC(O)CN2CCCC2=O)cc1", "note": "(stereo not drawn)", "AC50": "10 µM (active)"}
{"smiles": "Cc1cccc(C(CC(=O)N2CCCC2)c2ccccc2)c1O", "note": "(stereo not drawn)", "AC50": "1.41 µM (active)"}
{"smiles": "CN(N=O)C(=O)N[C@H]1[C@@H](O)[C@H](O)[C@H](CO)O[C@@H]1O", "AC50": "inactive"}
{"smiles": "N#CC(c1ccccc1F)(c1ncc(C(F)(F)F)cc1Cl)N1CCOCC1", "note": "(stereo not drawn)", "AC50": "11.2 µM (active)"}
{"smiles": "Nc1ncnc2c1ncn2C1CCCC1", "AC50": "inactive"}
{"smiles": "CCOC(=O)c1cnc2c(cnn2CC)c1NN=C(C)C", "AC50": "inactive"}
{"smiles": "Nc1cc(=O)[nH]c(N)n1", "AC50": "inactive"}
{"smiles": "COc1cccc(CNCc2ccc(SC)cc2)c1OC", "AC50": "0.251 µM (active)"}
{"smiles": "CSc1ccccc1NC(=O)CSCc1ccc(C)cc1", "AC50": "1.78 µM (active)"}
{"smiles": "CCCC1C(=O)N(c2ccccc2)C1c1ccccc1", "note": "(stereo not drawn)", "AC50": "4.47 µM (active)"}
{"smiles": "CN1CCN(c2ncc3ncc(=O)n(-c4ccccc4)c3n2)CC1", "AC50": "inactive"}
{"smiles": "N[C@@H]1[C@@H]2[C@@H]3C[C@H]4N(CC[C@@]14C(=O)C(=O)O)CC3=CCO[C@@H]2CC(=O)O", "activity, negative = inhibition": "-13.5% [at 11.4 µM] (inactive)"}
{"smiles": "COc1cc2nc(N3CCN(C(=O)[C@@H]4CCCO4)CC3)nc(N)c2cc1OC", "AC50": "inactive"}
{"smiles": "Cc1ccc(S(=O)(=O)Oc2cc(N)c3c(n2)CCC3)cc1", "AC50": "1 µM (active)"}
{"smiles": "Cc1ccccc1-c1cncnc1NCc1cccs1", "AC50": "0.794 µM (active)"}
{"smiles": "Cc1cc(C)cc(N(CC(=O)NCCSc2ccccn2)S(=O)(=O)c2ccccc2)c1", "AC50": "2.24 µM (active)"}
{"smiles": "CCCCCCCCN1C(=O)N(C)C(N(O)C(=O)NC)C1(C)C", "note": "(stereo not drawn)", "AC50": "7.08 µM (active)"}
{"smiles": "COc1cc([C@H](O)C(=O)O)ccc1O", "AC50": "inactive"}
{"smiles": "CCCCCCCCCCCCCCCCCCOC[C@@H](COP(=O)([O-])OCC[N+](C)(C)C)OC", "AC50": "inactive"}
{"smiles": "Clc1ccc2c(N3CCC(CCC4CCN(c5ncnc6cc(Cl)ccc56)CC4)CC3)ncnc2c1", "activity, negative = inhibition": "-1.06% [at 11.4 µM] (inactive)"}
{"smiles": "Cc1cccc(CNc2nc(-c3ccoc3)nc3ccccc23)c1", "AC50": "7.94 µM (active)"}
{"smiles": "Cc1onc(-c2c(Cl)cccc2Cl)c1C(=O)N1CCc2ccccc2C1", "AC50": "2.82 µM (active)"}
{"smiles": "C[C@@H](C(=O)O)c1ccc(C(=O)c2ccccc2)s1", "AC50": "3.98 µM (active)"}
{"smiles": "COc1cc(NC(=O)c2cc3ccccc3o2)c(OC)cc1Br", "AC50": "inactive"}
{"smiles": "CN(C)C(=O)c1ccc(-c2ccc3ncnc(NCCN4CCOCC4)c3c2)cc1", "AC50": "inactive"}
